Here are results for 44 compounds from publication PMC4336329 (PLoS ONE, 2015).

Among all 310,000 compounds or so, about 2,200 (0.71%) showed an effect of 50% or more. The effect is printed as a negative number. Only a selection was taken, and strong results are over-represented in it overall.

The experiment deals with human ether-à-go-go-related gene (hERG) potassium channel (human, UniProt Q12809). Kind of experiment: primary screen, population patch clamp on CHO cells stably expressing hERG; higher = less effect of the substance.
Chain of human ether-à-go-go-related gene (hERG) potassium channel (Q12809 whole entry, looked up): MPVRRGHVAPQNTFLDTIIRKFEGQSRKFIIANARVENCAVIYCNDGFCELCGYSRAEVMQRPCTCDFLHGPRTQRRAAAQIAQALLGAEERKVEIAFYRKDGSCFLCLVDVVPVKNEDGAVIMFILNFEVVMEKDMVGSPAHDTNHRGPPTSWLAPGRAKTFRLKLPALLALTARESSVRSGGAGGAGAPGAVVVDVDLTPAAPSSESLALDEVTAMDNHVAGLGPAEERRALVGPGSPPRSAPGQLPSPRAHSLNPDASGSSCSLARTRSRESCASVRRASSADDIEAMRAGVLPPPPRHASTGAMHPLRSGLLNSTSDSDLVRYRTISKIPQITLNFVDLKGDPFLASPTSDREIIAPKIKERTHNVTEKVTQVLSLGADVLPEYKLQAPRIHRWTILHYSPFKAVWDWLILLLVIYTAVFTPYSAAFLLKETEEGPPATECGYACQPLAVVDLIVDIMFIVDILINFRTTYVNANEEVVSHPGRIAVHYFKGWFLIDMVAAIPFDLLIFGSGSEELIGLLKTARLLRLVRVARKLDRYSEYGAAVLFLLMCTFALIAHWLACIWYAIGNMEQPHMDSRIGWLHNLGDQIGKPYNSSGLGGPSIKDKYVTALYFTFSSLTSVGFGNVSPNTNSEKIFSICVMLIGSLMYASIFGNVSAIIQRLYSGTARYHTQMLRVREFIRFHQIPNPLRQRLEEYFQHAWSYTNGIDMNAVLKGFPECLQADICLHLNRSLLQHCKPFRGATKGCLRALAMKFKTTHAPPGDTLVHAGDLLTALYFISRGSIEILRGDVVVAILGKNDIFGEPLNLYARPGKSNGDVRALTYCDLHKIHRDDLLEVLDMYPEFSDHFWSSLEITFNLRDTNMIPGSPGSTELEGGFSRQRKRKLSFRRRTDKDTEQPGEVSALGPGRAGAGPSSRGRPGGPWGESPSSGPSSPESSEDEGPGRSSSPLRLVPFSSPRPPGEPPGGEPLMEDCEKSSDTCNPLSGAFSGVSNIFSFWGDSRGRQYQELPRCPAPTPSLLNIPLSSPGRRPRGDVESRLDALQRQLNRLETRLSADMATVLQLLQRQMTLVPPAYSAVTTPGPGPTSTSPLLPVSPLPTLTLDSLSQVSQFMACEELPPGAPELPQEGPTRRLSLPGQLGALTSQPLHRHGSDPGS
In the case of `FC(F)(F)C(Oc1nc(Nc2ccc(Cl)cc2)nc(N2CCOCC2)n1)C(F)(F)F`, the “hERG current change (%, negative = inhibition) at 1uM” value is 11.9%.
As to `O=C(c1ccc2nsnc2c1)N1CCN(c2ccc([N+](=O)[O-])cc2)CC1`, the “hERG current change (%, negative = inhibition) at 1uM” value is -57.4%.
`CC1CCCC(N2CCN(C(=O)c3ccc([N+](=O)[O-])cc3)CC2)C1.O=C(O)C(=O)O` (centres unmarked): the “hERG current change (%, negative = inhibition) at 1uM” value is -67.3%.
Take `CCCCCn1c(=N)n(CC(O)COc2ccccc2OC)c2ccccc21` (centres unmarked): the “hERG current change (%, negative = inhibition) at 1uM” value is listed as -82.8%.
As to `CCOc1ccc(S(=O)(=O)NCC(c2ccc3c(c2)OCO3)N2CCN(C)CC2)cc1` (centres unmarked), the “hERG current change (%, negative = inhibition) at 1uM” value is listed as -3.34%.
With `O=C(OCc1cc(=O)n2c(n1)sc1ccccc12)c1ccc(O)cc1`, the “hERG current change (%, negative = inhibition) at 1uM” value came to 17.3%.
For the compound `Cc1c(C(=O)NCc2ccco2)oc2ccccc12`, the “hERG current change (%, negative = inhibition) at 1uM” value is given as 9.16%.
The result for `CCOc1ccc(C(=O)c2cnc3ccccc3c2N2CCN(CC)CC2)cc1` reads -43.9%.
For `CCC(C)(C)n1nnnc1CN1CCC(c2nc3ccc(C)cc3[nH]2)CC1` the value was -25.7%.
For `COc1ccc(-c2nc(CN3CCCC(C(=O)NC4CCCC4)C3)c(C)o2)cc1` (centres unmarked) the value was -53.5%; for `CC1C=CCC2C(=O)N(c3ccccc3OC(=O)c3cccs3)C(=O)C12` (centres unmarked), 9.04%; for `CCOC(=O)c1sc(NC(=S)NC(=O)c2cccc(Cl)c2)c(C(=O)OCC)c1C`, 1.03%.
For the compound `CC(NC(=O)c1ccc2c(c1)OCO2)C1CCCO1` (centres unmarked), the “hERG current change (%, negative = inhibition) at 1uM” value is on record as -0.0414%.
For the compound `COC(=O)c1ccc(Cn2cnc3c(cnn3-c3ccc(C)c(C)c3)c2=O)o1`, the “hERG current change (%, negative = inhibition) at 1uM” value came out at 7.86%.
For `CC(=O)c1c(C)[nH]c(C(=O)OCC(=O)Nc2ccc(Cl)c(S(=O)(=O)N(C)C)c2)c1C`, the “hERG current change (%, negative = inhibition) at 1uM” value stood at -2.69%.
`CN(C)c1cccc(/C=C(\C#N)c2ccccc2)c1`: the “hERG current change (%, negative = inhibition) at 1uM” value was determined as 14.2%.
For `Cc1noc(C)c1CSCC(=O)N1CCN(c2ccc([N+](=O)[O-])cc2)CC1`, the “hERG current change (%, negative = inhibition) at 1uM” value is given as -83.4%.
The result for `O=C(NCCN1CCN(C(=O)c2ccc(F)cc2)CC1)c1ccc(F)cc1` reads -32%; that for `CCN(CC)CCNCc1ccc(Br)cc1OCC(=O)NCc1ccccc1.Cl`, -7.7%; that for `Cc1cc(C)c[n+](CC(=O)c2ccccc2)c1.[Br-]`, 20.1%.
As to `COc1ccc(OC)c(NC(=O)NC2CCCCCCC2)c1`, the “hERG current change (%, negative = inhibition) at 1uM” value was 9.24%.
For the compound `O=C(Nc1ccccc1N1CCN(C(=O)c2ccccc2)CC1)c1cccc(Cl)c1`, the “hERG current change (%, negative = inhibition) at 1uM” value came to -12.6%.
Consider `CCOc1ccc(NC(=O)CN(C)C(=O)c2ccc(-c3ccc(C(C)=O)cc3)o2)cc1OCC`, for which the “hERG current change (%, negative = inhibition) at 1uM” value is given as 10.5%.
Turning to `CCN1C(=S)SC(=O)C1=C1C=C(C)N(Cc2ccco2)C(C)=C1`, the “hERG current change (%, negative = inhibition) at 1uM” value was determined as 1.56%.
Take `COCCOC(=O)C1=C(N)Oc2c(c(=O)oc3ccccc23)[C@@]12C(=O)Nc1ccccc12`: the “hERG current change (%, negative = inhibition) at 1uM” value is given as 12.1%.
For `CC(C)(C)NC(=O)C(c1ccco1)N(Cc1ccc(F)cc1)C(=O)c1snc(C(N)=O)c1N` (centres unmarked) the value was -6.09%.
As to `Cc1ccc(S(=O)(=O)N2CCCC2C(=O)Nc2nc3c(s2)CCCC3)cc1` (centres unmarked), the “hERG current change (%, negative = inhibition) at 1uM” value amounted to 13.2%.
Consider `CC(C)CCn1nnnc1C(c1ccccc1)N1CCN(C)CC1` (centres unmarked), for which the “hERG current change (%, negative = inhibition) at 1uM” value was 9.6%.
As for `COc1cccc(OC)c1NC(=O)C1CCCN1C(=O)NCc1ccccc1` (centres unmarked), the “hERG current change (%, negative = inhibition) at 1uM” value was found to be 3.69%.
Take `CCN1CCCC1CNC(=O)c1cc2cc(OC)c(OC)cc2[nH]1` (centres unmarked): the “hERG current change (%, negative = inhibition) at 1uM” value was 16.2%.
`COc1ccc(CCN(C)Cc2ccc(F)cc2F)cc1OC`: the “hERG current change (%, negative = inhibition) at 1uM” value is given as -2.08%.
Regarding `COc1cccc(C(=O)NNS(=O)(=O)c2ccc(C)cc2)c1`, the “hERG current change (%, negative = inhibition) at 1uM” value turned out to be 13%.
In the case of `COc1ccc(-n2c(SCC(=O)NCc3cccs3)nnc2-c2ccoc2C)cc1`, the “hERG current change (%, negative = inhibition) at 1uM” value was -55.9%.
The result for `CCC(C)N(C)Cc1cccc(C2(O)CCN(S(=O)(=O)c3ccc(F)cc3)CC2)c1` (centres unmarked) reads -30.8%.
Consider `Cc1ccc(OCC(=O)N2CCN(C(=O)c3ccc([N+](=O)[O-])cc3)CC2)cc1`, for which the “hERG current change (%, negative = inhibition) at 1uM” value came out at -19.5%.
Regarding `CN1CCN(CCCCOc2ccccc2-c2ccccc2)CC1.O=C(O)C(=O)O`, the “hERG current change (%, negative = inhibition) at 1uM” value turned out to be 16.8%.
The result for `Cc1ccc(Cn2c(=N)n(CC(O)COc3ccccc3)c3ccccc32)cc1.Cl` (centres unmarked) reads -36.1%.
For `CCC(=O)c1ccc(OCC(O)CN2CCN(c3ccc(F)cc3)CC2)cc1` (centres unmarked), the “hERG current change (%, negative = inhibition) at 1uM” value is given as -15.1%.
For `OCCC1CN(Cc2cccc3c2OCO3)CCN1Cc1ccccc1` (centres unmarked) the value was 7.11%; for `Cc1nonc1NC(=O)CSc1nnc(-c2ccoc2C)n1-c1cccc(Cl)c1`, -58.8%.
The result for `CC(C)C(NC(=O)c1c(F)cccc1F)C(=O)NCC(c1ccccc1)N(C)C` (centres unmarked) reads 7.89%; that for `CCOCCCN(C)C1CCN(C(=O)c2oc3ccccc3c2NC(=O)c2ccc([N+](=O)[O-])cc2)CC1`, -85.2%; that for `O=C(CN1CCCCC1)Nc1ccccc1-c1ccccc1`, 14.4%.
Regarding `O=C(NC1CCN(Cc2ccccc2)CC1)C1CCCN(c2nnc(-n3cccc3)s2)C1` (centres unmarked), the “hERG current change (%, negative = inhibition) at 1uM” value is -65.2%.
